Screens (PubChem)
The list is not random: actives were taken first. Their share in the collection is about 19%.
IL-1B inflam inh – inflammasome signaling inhibition, IL-1 beta readout; THP-1 LPS/ATP IL-1B secretion, AlphaLISA, 16 h; hits give low values; activity change, % at 57.5 µM; 4.7% of 360,000 active; AID 743279; in the data active = activity change below about -50%; inconclusive = mostly about -30% to -49%
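Secreted IL-1B measured by AlphaLISA bead assay after 16 h compound exposure of THP-1 cells; compounds (final up to 57.5 uM) added 1 h before LPS (250 ng/mL) and ATP (1.25 mM) stimulation; lower signal means less secretion.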
HT1080 IDH1KD tx – toxicity to HT-1080 IDH1 knockdown cells (counter line); HT-1080 IDH1 knockdown viability, ATP luminescence, 48 h; Potency, µM (highest dose often 46.1 µM), for inactives: at the highest dose activity, negative = toxicity, hits mostly cytotoxic; 2% of 360,000 active; AID 686971;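 also: potency is read from the fitted curve at half-maximal effect; 0% = DMSO wells and -100% = cell-free medium wells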
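Knockdown cells (IDH1KD HT-1080) received compounds 2 h after plating at 750 cells/well and were kept 48 h at 37 °C in 5% FBS RPMI. A CellTiter-Glo luminescence read gave % activity for curve fitting.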
HT1080-NT tox – kills 2HG-producing HT-1080-NT fibrosarcoma cells; Potency, µM (series often up to 46.1 µM), for the others: top-dose activity, negative = less viability, actives largely listed as cytotoxic; 1.6% of 360,000 active; HT-1080-NT fibrosarcoma viability, CellTiter-Glo ATP luminescence, 48 h; AID 686970;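 also: NT is the 2HG producing partner of a matched IDH1 knockdown line; potency is read from the fitted curve at half-maximal effect; 0% = DMSO-treated cells and -100% = media-only wells without cells; nearly all actives have a fitted effect of over 55% in size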
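Read-out is CellTiter-Glo luminescence after 10 minutes at room temperature, following 48 hours' compound treatment of HT-1080-NT cells (750 cells/well, RPMI, 5% FBS, 37 degrees C).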
ELG1 DNA repair – blocks ELG1-dependent DNA repair in HEK293T cells | HEK293T ELG1-luciferase reporter, luminescence, 16 h; DNA damage induced by 5-fluorouridine | Potency, µM (highest dose often 46.1 µM), inactives show top-dose activity change, negative = inhibition, most hits filed as inhibitors | 2.3% of 330,000 active; also: potency is read from the fitted curve at half-maximal effect; nearly all actives have a fitted effect of over 55% in size
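Cells (2,000 per well) received 5-fluorouridine plus test compound or DMSO and were incubated 16 hr at 37 °C, 5% CO2. Luciferase activity was read by luminescence 30 min after ONE-Glo addition; signal suppression marked inhibition of damage-induced ELG1 function.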
TDP1 cell CPT – DT40-hTDP1 cell growth loss with CPT; chicken DT40 Tdp1-/-;hTDP1 cells + 20 nM CPT, ATP luminescence, 48 h; Potency, µM (series often up to 46.2 µM), without a hit: at the top dose activity change, negative = growth inhibition, usual class: inhibitors; 12% of 420,000 active; AID 686979; also: potency is read from the fitted curve at half-maximal effect; nearly all actives have a fitted effect of over 55% in size
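Chicken DT40 Tdp1-/- cells stably complemented with human TDP1 were seeded at 400 cells/well in medium containing 20 nM camptothecin, exposed to pin-transferred compounds, and grown at 37 °C for at least 48 hr. Viability was read as ATP luminescence.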
DT40 TDP1 no CPT – qHTS for Inhibitors of human tyrosyl-DNA phosphodiesterase 1 (TDP1): qHTS in cells in absence of CPT; DT40 Tdp1-/- hTDP1 cells, no CPT, ATP luminescence, 48 h; 15% of 420,000 active; AID 686978, 2013; Potency, µM (doses to about 46.2 µM), for the others: top-dose activity change, negative = growth inhibition, hits mostly inhibitors; also: potency is read from the fitted curve at half-maximal effect; nearly all actives have a fitted effect of over 55% in size
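A cellular qHTS used chicken DT40 cells lacking endogenous Tdp1 but carrying stably transfected human TDP1. Compounds were applied without camptothecin, and cell growth kinetics were judged by ATP-dependent luminescence after ≥48 hr.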
The depositor's hits bear a star. Unless noted, calls follow the shape of the dose curve; as a rule, active = well fitted curve in the direction sought with a large enough effect; inconclusive = small, poorly fitted or top-dose-only effect, or another doubt; inactive = no such curve, though single readings can be large; an effect the other way counts as inactive or inconclusive. Unless noted, % is scaled to controls: 0 for no effect and ±100 for the full control effect.

`COc1ccc(NC(=O)c2cnc(SCC(=O)Nc3nc4ccc(C)cc4s3)n(C)c2=O)cc1` gave TDP1 cell CPT -9% and DT40 TDP1 no CPT 9%.
Cc1ccc(NC(=O)CNc2ccc(OC(C)C)cc2)c(C)c1 was read as IL-1B inflam inh -23, HT1080 IDH1KD tx 3%, HT1080-NT tox 0%, ELG1 DNA repair -1%, TDP1 cell CPT inconclusive and DT40 TDP1 no CPT inconclusive.
`N#Cc1ccc(-c2ccc(OCC(O)CN3CCOCC3)cc2)cc1` (stereo not given) gave IL-1B inflam inh 1, HT1080 IDH1KD tx 2%, HT1080-NT tox 4%, ELG1 DNA repair 0%, TDP1 cell CPT inconclusive and DT40 TDP1 no CPT -39%.
COc1ccc(C(=O)N2CCC(C)(C(=O)O)C2)c(OC)c1 (stereo not given) was read as IL-1B inflam inh 10, HT1080 IDH1KD tx 4%, HT1080-NT tox 10%, TDP1 cell CPT -3% and DT40 TDP1 no CPT 1%.
`Cc1ccc(C)n1-c1ccc(-c2ccn[nH]2)cc1` gave IL-1B inflam inh -70*, HT1080 IDH1KD tx -14%, HT1080-NT tox -19%, ELG1 DNA repair inconclusive, TDP1 cell CPT inconclusive and DT40 TDP1 no CPT inconclusive.
Screening CC(C)OCCCN1C(=O)c2[nH]nc(-c3ccccc3O)c2C1c1ccccc1F (stereo not given) returned TDP1 cell CPT 13µM* and DT40 TDP1 no CPT 13µM*.
CC1C(=O)N2CCCc3cc(S(=O)(=O)N4CCN(c5ccc(F)cc5)CC4)cc1c32 (stereo not given) was read as IL-1B inflam inh 34, HT1080 IDH1KD tx 10%, HT1080-NT tox -1%, ELG1 DNA repair 4%, TDP1 cell CPT -12% and DT40 TDP1 no CPT -12%.
Screening CCn1c(SCC(=O)N(C)c2c(N)n(Cc3ccccc3)c(=O)[nH]c2=O)nnc1-c1cccs1 returned IL-1B inflam inh -17, HT1080 IDH1KD tx 10%, HT1080-NT tox 8%, TDP1 cell CPT 7% and DT40 TDP1 no CPT -2%.
Screening CC1Cc2ccccc2N1C(=O)c1cc2sccc2n1Cc1ccc(F)cc1 (stereo not given) returned IL-1B inflam inh -22, HT1080 IDH1KD tx -10%, HT1080-NT tox -5%, ELG1 DNA repair -5%, TDP1 cell CPT inconclusive and DT40 TDP1 no CPT 16µM*.
Screening Cc1cc(C(=O)CSc2nc3ccccc3c(=O)n2C)c(C)n1Cc1ccc2c(c1)OCO2 returned IL-1B inflam inh -19, HT1080 IDH1KD tx 5.8µM*, HT1080-NT tox 1%, ELG1 DNA repair inconclusive, TDP1 cell CPT 5.8µM* and DT40 TDP1 no CPT 6.5µM*.
For CCOC(=O)C(C)On1c(-c2ccccc2)nc2ccc([N+](=O)[O-])cc21 (stereo not given) the results were IL-1B inflam inh -15, HT1080 IDH1KD tx -4%, HT1080-NT tox -2%, ELG1 DNA repair inconclusive, TDP1 cell CPT inconclusive and DT40 TDP1 no CPT 18µM*.
For CCc1ccc(-n2c(CCC(=O)O)ccc2-c2ccc(F)cc2)cc1 the results were TDP1 cell CPT 2% and DT40 TDP1 no CPT -20%.
Screening CC(=O)Nc1ccc(N2CCOCC2)c([N+](=O)[O-])c1 returned IL-1B inflam inh 5, HT1080 IDH1KD tx 13%, HT1080-NT tox inconclusive, ELG1 DNA repair 0%, TDP1 cell CPT 0% and DT40 TDP1 no CPT -14%.
`O=C(Cn1c(=O)c2cccn2c2cccnc21)N1CCN(c2ccccc2F)CC1` gave IL-1B inflam inh 18, HT1080 IDH1KD tx -13%, HT1080-NT tox -15%, ELG1 DNA repair -3%, TDP1 cell CPT -10% and DT40 TDP1 no CPT -12%.
